The values that follow come from the supplement of paper PMC12350171.

Counter-ions that a name gives are not always drawn. Values without a mark were called inactive.

Holding throughout (conditions): 20 µM
Assay [1] deals with Salmonella enterica typhimurium. In words: growth AUC normalised to DMSO control (fraction of control); higher = less growth inhibition, active = hit call of the paper. The essentials:
(§1)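 Hemin and NAD were added to the medium for Haemophilus parainfluenzae. All pathogens, after two anaerobic passages, were inoculated at a starting OD578 of 0.01 into pre-reduced mGAM plates with 20 μM compound and 1% DMSO under breathable seals, and OD578 was read hourly for 24 h in three biological replicates. AUC of each growth curve was obtained with the trapezoidal rule up to the exponential-to-stationary transition and normalised to DMSO controls from the same plate.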

The next assay relates to Shigella flexneri. The assay is described as above. In outline: as §1
The test system of the next assay is Vibrio cholerae. The description is as above. The essentials:
as §1

Assay [2] concerns Yersinia pseudotuberculosis. Described as above. The essentials:
as §1

The next assay deals with P. vulgatus RND KO. The assay is described as follows: growth AUC normalised to DMSO control (median) (fraction of control); higher = less growth inhibition, active = hit call of the paper. The essentials: (§2)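 Strains were passaged twice overnight without oxygen, then grown in mGAM in 96-well plates with each approved-drug library compound at 20 μM and 1% DMSO, starting at OD578 0.01. OD578 was read hourly for 24 h inside an anaerobic incubator. Curves were truncated at entry into stationary phase, and the trapezoidal-rule area under the curve was normalised to same-plate vehicle wells. The value is the median across three biological replicates.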

For a further assay, the system named is P. vulgatus WT. The assay is described as above. The essentials:
as §2

The test system of assay [3] is S. enterica typhimurium WT. The assay is described as above. The essentials: as §2
For assay [4], the system named is S. enterica typhimurium tolC KO. Described as above. In outline: as §2
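Throughout, for growth AUC normalised to DMSO control (median): active when median AUC fell below 0.1.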

For the compound `NC[C@@H]1O[C@@H](O[C@H]2[C@H](O)[C@@H](O[C@H]3O[C@H](CO)[C@@H](O)[C@H](N)[C@H]3O)[C@H](N)C[C@@H]2N)[C@@H](O)[C@H](O)[C@H]1O` [Kanamycin A sulfate], the “growth AUC normalised to DMSO control” value is 1.01 in assay [1]; 1.03 in the assay with Shigella flexneri; 1.05 with Vibrio cholerae; 1 in assay [2]; 1.01 in the assay on P. vulgatus RND KO; 0.992 in the assay with P. vulgatus WT. Besides, the “growth AUC normalised to DMSO control” value in assay [3] and in assay [4] was 1.01 each time.
Turning to `CC(C)Cc1ccc([C@H](C)C(=O)O)cc1` [(S,+) Ibuprofen], the “growth AUC normalised to DMSO control” value was 1.01 in assay [1]; 0.968 with Shigella flexneri; 0.95 in the assay on Vibrio cholerae; 0.983 in assay [2]; 0.989 with P. vulgatus RND KO; 0.982 with P. vulgatus WT. The “growth AUC normalised to DMSO control” value in assay [3] was 0.994; in assay [4] it was 1.
Turning to `CCCCC1C(=O)N(c2ccccc2)N(c2ccccc2)C1=O` [Phenylbutazone], the “growth AUC normalised to DMSO control” value in assay [1] was 1.01; in the assay with Shigella flexneri it was 0.991; with Vibrio cholerae, 0.973; in assay [2], 1.01; with P. vulgatus RND KO, 1.03; in the assay on P. vulgatus WT, 1.07. The entries for the “growth AUC normalised to DMSO control” value in assay [3] and in assay [4] were 1 and 0.964, respectively.
For `CCOC(=O)[C@H](CCc1ccccc1)N[C@@H](C)C(=O)N1Cc2ccccc2C[C@H]1C(=O)O` [Quinapril hydrochloride], the “growth AUC normalised to DMSO control” value in assay [1] is 0.986; in the assay with Shigella flexneri it was 0.967; in the assay on Vibrio cholerae it was 0.988; in assay [2], 1.01; in the assay on P. vulgatus RND KO, 0.995; with P. vulgatus WT, 0.982. The “growth AUC normalised to DMSO control” value in assay [3] was 0.982; in assay [4], 0.996.
On to `O=C(O)CN(CCN(CC(=O)O)CC(=O)O)CCN(CC(=O)O)CC(=O)O` [Pentetic acid], for which the “growth AUC normalised to DMSO control” value in assay [1] was 1; in the assay on Shigella flexneri, 1.01; with Vibrio cholerae it was 1.03; in assay [2] it was 1.07; in the assay with P. vulgatus RND KO it was 1.05; with P. vulgatus WT, 1.08. In addition, the entries for the “growth AUC normalised to DMSO control” value in assay [3] and in assay [4] were 1.02 and 0.998, respectively.
For `c1ccc(CN(CC2=NCCN2)c2ccccc2)cc1` [Antazoline hydrochloride], the “growth AUC normalised to DMSO control” value in assay [1] was 0.999; with Shigella flexneri, 1.01; in the assay on Vibrio cholerae, 1.01; in assay [2] it was 1; in the assay on P. vulgatus RND KO it was 1.03; in the assay with P. vulgatus WT, 1.05. Also, the “growth AUC normalised to DMSO control” value in assay [3] was 0.996; in assay [4], 1.
With `NS(=O)(=O)c1cc2c(cc1Cl)N=CNS2(=O)=O` [Chlorothiazide], the “growth AUC normalised to DMSO control” value is 1.01 in assay [1]; 0.998 with Shigella flexneri; 1.02 with Vibrio cholerae; 1.01 in assay [2]; 1.03 in the assay on P. vulgatus RND KO; 1.07 in the assay on P. vulgatus WT. In addition, the “growth AUC normalised to DMSO control” value in assay [3] and in assay [4] was 1.01 each time.
As to `COc1ccc(CC2c3cc(OC)c(OC)cc3CC[N+]2(C)CCC(=O)OCCCCCOC(=O)CC[N+]2(C)CCc3cc(OC)c(OC)cc3C2Cc2ccc(OC)c(OC)c2)cc1OC` (centres undefined) [Atracurium besylate], the “growth AUC normalised to DMSO control” value in assay [1] is 1; in the assay with Shigella flexneri, 1.05; with Vibrio cholerae, 1.01; in assay [2], 1; with P. vulgatus RND KO, 1.04; with P. vulgatus WT, 1.04. Also, the “growth AUC normalised to DMSO control” value in assay [3] is 0.983; in assay [4] it was 1.01.
For the compound `NCCCCCC(=O)O` [Aminocaproic acid], the “growth AUC normalised to DMSO control” value in assay [1] is 0.999; in the assay on Shigella flexneri, 1.06; in the assay on Vibrio cholerae it was 1.07; in assay [2], 1.02; in the assay on P. vulgatus RND KO it was 1.07; in the assay with P. vulgatus WT, 1.1. Also, the results for the “growth AUC normalised to DMSO control” value in assay [3] and in assay [4] were 1.02 and 1, respectively.
Consider `CC(=O)Oc1cc(C(F)(F)F)ccc1C(=O)O` [Triflusal], for which the “growth AUC normalised to DMSO control” value in assay [1] is 0.964; in the assay on Shigella flexneri it was 0.949; in the assay with Vibrio cholerae, 0.959; in assay [2], 0.954; in the assay on P. vulgatus RND KO it was 0.979; in the assay on P. vulgatus WT, 1. Further, the “growth AUC normalised to DMSO control” value in assay [3] was 0.995; in assay [4], 0.955.
In the case of `CN1CC2c3ccccc3Oc3ccc(Cl)cc3C2C1` (centres undefined) [Asenapine maleate], the “growth AUC normalised to DMSO control” value is 0.954 in assay [1]; 0.974 in the assay with Shigella flexneri; 0.837 (active) in the assay on Vibrio cholerae; 0.976 in assay [2]; 0.939 in the assay with P. vulgatus RND KO; 0.948 in the assay with P. vulgatus WT. The “growth AUC normalised to DMSO control” value is 0.973 in assay [3] and 0.935 in assay [4].
With `Nc1nc(=O)c2nc(CNc3ccc(C(=O)N[C@@H](CCC(=O)O)C(=O)O)cc3)cnc2[nH]1` [Folic acid], the “growth AUC normalised to DMSO control” value in assay [1] was 0.991; in the assay with Shigella flexneri, 0.99; with Vibrio cholerae, 1; in assay [2], 0.994; with P. vulgatus RND KO it was 0.997; with P. vulgatus WT it was 1. Besides, the “growth AUC normalised to DMSO control” value was 0.997 in assay [3] and 1.01 in assay [4].
Consider `CN(C)CCOC(=O)COc1ccc(Cl)cc1` [Meclofenoxate hydrochloride], for which the “growth AUC normalised to DMSO control” value is 0.977 in assay [1]; 0.942 in the assay on Shigella flexneri; 0.977 with Vibrio cholerae; 0.935 in assay [2]; 0.996 in the assay on P. vulgatus RND KO; 0.985 in the assay on P. vulgatus WT. In addition, the figures for the “growth AUC normalised to DMSO control” value in assay [3] and in assay [4] were 1.01 and 0.995, respectively.
